# This is a sample that favours compounds with a hit; in the whole collection about 1.4% have one here.
# GALR2 agonist: agonists of human galanin receptor 2 (GALR2) | GALR2-expressing cells, agonist activation read-out | activation, % (concentration not given with the values) | 140,000 tested, 0.48% active | AID 803; in the data active means activation above about 5%, passing the limit was not always enough;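 further: 0% = vehicle buffer wells and 100% = reference agonist at full effect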
# Target sequence (O43603 whole entry, looked up): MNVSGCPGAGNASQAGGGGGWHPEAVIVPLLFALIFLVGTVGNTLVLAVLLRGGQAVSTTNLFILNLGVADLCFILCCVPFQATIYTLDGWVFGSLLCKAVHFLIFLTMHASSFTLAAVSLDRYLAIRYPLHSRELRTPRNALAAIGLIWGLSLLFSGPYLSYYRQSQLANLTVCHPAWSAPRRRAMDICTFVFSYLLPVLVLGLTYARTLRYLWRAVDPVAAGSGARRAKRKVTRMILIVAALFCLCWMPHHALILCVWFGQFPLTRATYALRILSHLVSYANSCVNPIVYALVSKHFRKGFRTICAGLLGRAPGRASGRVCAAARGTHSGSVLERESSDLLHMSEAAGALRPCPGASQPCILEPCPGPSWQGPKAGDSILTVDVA
# S1P2 ag: S1P2 (human) receptor agonism | O95136 | S1P2-expressing cell line, agonist reporter read-out | activation, % at 4.5 µM | 97,000 tested, 0.46% active; in the data active means activation above about 16%;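 further: 0% = vehicle low control and 100% = maximal reference agonist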
# Mac1 fbg inh: inhibitors of human CD11b/CD18 binding to fibrinogen; P05107+P11215; K562 CD11b/CD18 adhesion to fibrinogen, ATPlite luminescence; Mn2+ added to activate the integrin; inhibition, % at 10 µM; 93,000 tested, 0.54% active; AID 1497;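 active means primary inhibition of 50% or more at 10 µM, then 40% or more on retest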
# GALR2 antag: blocks the human galanin receptor 2; O43603; GALR2-expressing cells, antagonist mode; inhibition, % at 4 µM; 140,000 tested, 0.39% active; AID 828; in the data active means inhibition above about 27%;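 further: cells stimulated with galanin 1-16 at roughly its EC80; 0% = agonist challenge control and 100% = basal control without agonist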
# CD11b adhes enh: CD11b/CD18-fibrinogen binding enhancement | P05107+P11215 | K562 CD11b/CD18 adhesion to fibrinogen, ATPlite luminescence | activation, % at 10 µM | 93,000 tested, 0.07% active | AID 1499;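 active means 10 µM primary screen giving 50% or more activity, confirmed by 40% or more on retest at that dose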
# S1P2 antag: antagonists of human S1P2 receptor; cell-based S1P2 antagonist assay, inhibition at 5 uM; 97,000 tested, 0.21% active; AID 736; inhibition, % at 5 µM; O95136; in the data active means inhibition above about 45%;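 further: CRE beta-lactamase reporter cells expressing human S1P2 stimulated with S1P; 0% = agonist at EC80 alone and 100% = agonist plus reference antagonist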
# Active calls of the source: *; . = no result shown.
SMILES,GALR2 agonist,S1P2 ag,Mac1 fbg inh,GALR2 antag,CD11b adhes enh,S1P2 antag
Cc1ccc(-n2c(SCC(=O)Nc3cc(C)on3)nc3c([nH]c4ccccc43)c2=O)cc1,2,18*,-20,3,4,-9
CCc1nccn1S(=O)(=O)c1cc(OC)c(Cl)cc1OC,0,.,.,0,.,.
COc1ccc(Cc2nc(C(=O)NCc3ccccc3OC)cs2)cc1,-1,-4,.,3,.,1
C=CCc1ccc(OCC(O)COCC)c(OC)c1 (stereo not drawn),-1,-6,-11,0,-2,16
Cc1ccc(-n2c(=O)c(C#N)cc3c(=O)n4ccccc4nc32)cc1,8.7*,.,-2,-5,-1,.
Cc1ccc(C)n1-n1cnc2sc3c(c2c1=O)CCCCC3,-2,-5,-5,-1,-2,-10
CCOC(=O)c1cc2c(=O)n3ccccc3nc2n(CC2CCCO2)c1=NC(C)=O (stereo not drawn),24*,26*,-5,-20,-2,-46
COc1ccccc1Oc1cc(-n2nc(C)cc2C)ncn1,-1,.,.,-5,.,.
O=C(c1ccc(F)cc1)N(Cc1ccccc1)C1CCS(=O)(=O)C1 (stereo not drawn),0,-5,13,3,1,7
Cc1ccc(-c2noc(C3CCCN(S(=O)(=O)c4ccc5ccccc5c4)C3)n2)o1 (stereo not drawn),-4,-5,8,-5,53*,4
Cc1ccc(Nc2nc3ccccc3nc2-n2nc(C)cc2C)cc1,2,20*,-5,-4,2,10
ONC(=Nc1ccc(Cl)cc1)c1ccc(Cl)cc1,0,-3,-13,-13,2,14
O=C(Nc1c2ccccc2nc2ccccc12)C(Cl)(Cl)Cl,10,18*,.,-11,.,-24
N=c1c(C(=O)NCc2ccco2)cc2c(=O)n3ccccc3nc2n1Cc1ccc(Cl)cc1,5.2*,29*,1,-23,40,-37
N#C/C(=N\Nc1ccc(Cl)cc1)C(=O)c1ccccc1,-2,-6,94*,3,-8,-10
C=CCN(CC=C)C(=O)Nc1cc(Cl)ccc1OC,0,-1,-12,1,-4,5
COc1ccc(-n2ccc(-c3nn(-c4cccc(C(F)(F)F)c4)ccc3=O)n2)cc1,-2,18*,-4,-10,2,-26
O=C(NC1CCCCCC1)C1CCC(CNS(=O)(=O)c2ccc(Br)s2)CC1 (stereo not drawn),5.3*,.,.,-7,.,.
CCc1nccn1S(=O)(=O)c1cc(C)c(OC)cc1C,-3,16*,-1,-3,-2,-6
Cn1c(=O)oc2cc(S(=O)(=O)NCCN3CCCCCC3)ccc21,-1,-5,.,-6,.,9
O=C(CN1CCN(Cc2ccc(Cl)cc2)C1=O)NCCCN1CCN(c2ccc(F)cc2)CC1,-1,0,57*,6,-4,-2
CN(C)c1ccc(/C=C/C(O)=C2/C(=O)N(C)C3(C)CC2c2ccccc2O3)cc1 (stereo not drawn),4,-2,.,8,.,69*
Cc1nn(-c2ccc(F)cc2)c2sc(C(=O)N3CCCCCC3)cc12,1,30*,-24,-21,26,-26
CCOC(=O)c1ccc(N2Cc3ccccc3C2)cc1O,-1,-9,3,1,68*,0
Cc1sc2ncnc(N3CCN(c4ncccn4)CC3)c2c1C,-1,-2,8,-8,-1,7
SMILES,GALR2 agonist,S1P2 ag,Mac1 fbg inh,GALR2 antag,CD11b adhes enh,S1P2 antag
CCc1cc2c(=O)[nH]c(Cc3ccc(OC)cc3)nc2s1,0,.,.,3,.,.
O=C1CC(c2ccc(Cl)cc2)n2nc(NS(=O)(=O)c3ccc(F)cc3)nc2N1 (stereo not drawn),-2,-7,31,-11,-8,5
Cc1cccc(-n2c(=O)c(C#N)cc3c(=O)n4ccccc4nc32)c1,24*,39*,-6,-15,-2,-63
CCN1C(=O)C2(C(C#N)=C(N)Oc3n[nH]c(-c4ccc(Cl)cc4)c32)c2ccccc21 (stereo not drawn),0,-2,-5,1,2,-5
CC1CCCCN1C(=S)Nc1ccc(OC(F)F)cc1 (stereo not drawn),-1,.,5,2,-7,.
COc1ccc(C(=O)C(CO)Oc2ccccc2OC)cc1OC (stereo not drawn),-2,19*,1,-7,-1,13
Cc1nn(C)c(C)c1S(=O)(=O)N(CC(=O)Nc1nccs1)c1ccc(C(C)C)cc1,-2,.,.,14,.,.
CCn1c(C)nc2cc(-c3nc4n(n3)Cc3ccccc3-4)ccc21,-1,.,98*,3,-10,.
CCSc1nnc(NC(=O)c2c(-c3ccccc3Cl)noc2C)s1,0,-9,24,2,-2,9
Clc1ccc2nc(NC3=NCN(CCN4CCOCC4)CN3)nc(-c3ccccc3)c2c1,.,.,3,.,0,.
Cc1ccc(NC(=O)NC2(C(=O)NCc3ccco3)CCCCC2)cc1,-2,-5,0,-5,-4,-12
N#Cc1cc2c(nc1SCC(=O)N1CCCCC1)CCCCC2,-1,-5,4,2,4,-21
Cc1ccc(S(=O)(=O)/N=c2\sccn2C)cc1,-4,-5,.,-1,.,-3
Cc1ccc(S(=O)(=O)c2c(C)nn(C(C)(C)C)c2OC(=O)c2ccco2)cc1,-1,-7,61,2,-9,24
COc1ccc2nc(Nc3nc4cc5c(cc4s3)OCO5)sc2c1,6.8*,.,.,-6,.,.
Cc1cc(/C=C2/SC(=S)N(c3cccc(C(F)(F)F)c3)C2=O)c(C)n1-c1cccnc1,-3,-5,.,35*,.,82*
CCOc1cccc(OCCCCn2ccnc2)c1,-1,83*,.,2,.,9
Cc1coc2c(C)c3oc(=O)c4c(c3cc12)CCCC4,.,.,14,.,8,.
Cc1c(C(=O)NC2CCCc3ccccc32)oc2ccc(S(=O)(=O)N3CCCC3)cc12 (stereo not drawn),0,-4,-5,-7,-2,3
O=C1c2cnc3nc(SCc4ccc(Cl)cc4)nn3c2CC2c3ccccc3CCN12 (stereo not drawn),4,22*,5,8,1,-18
Cc1nn(-c2ccccc2)c2c1C(c1ccc([N+](=O)[O-])cc1)N1C(=N2)C(=O)Nc2ccccc21 (stereo not drawn),0,.,-14,4,53,.
O=c1cc(-c2c(F)c(F)c(F)c(F)c2F)oc2c(F)c(F)c(F)c(F)c12,-1,.,-2,69*,-6,.
N#Cc1cc2c(nc1SCC(=O)N1CCCCC1)CCCC2,1,32*,-12,0,5,17
OC(COc1ccccc1)CN1C2=NCCCN2c2ccccc21 (stereo not drawn),-3,-9,-8,-13,-1,14
